Hit rate of the full screen: of about 340,000 compounds, about 470 (0.14%) were called active. This excerpt belongs to a sample that is enriched for actives. A number with no mark means an inactive call.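 Rule for the calls: active = mean activation of 30% or more, with every replicate also reaching 30%; inconclusive = mean activation of 30% or more but some replicate falls short; inactive = the rest.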
Assay: miR-122 suppressors via Renilla sensor increase, primary screen, cell-based, Huh7 psiCHECK-miR122, Renilla luciferase, single point (AID 623901);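 note: 0% = median of neutral control wells and 100% = median of positive control wells; higher luciferase signal means stronger suppression of miR-122 activity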
Details: 48 h, at 12.5 µM, active compounds read high
For CO[C@@H]1CN(C)C(=O)c2cc(NC(=O)C3CCOCC3)ccc2OC[C@H](C)N(C)C[C@H]1C, the activation was 0.196%. In the case of C[C@H](O)C#Cc1ccc2c(c1)O[C@H](CN(C)Cc1cncnc1)[C@H](C)CN([C@@H](C)CO)S2(=O)=O, the activation is reported as -0.322%. Compound CCC(=O)N(C)C[C@@H]1Oc2ncc(C#Cc3cccnc3)cc2C(=O)N([C@@H](C)CO)C[C@@H]1C has an activation of -1.27%. CCC(=O)N(C)C[C@@H]1Oc2cc(C#C[C@H](C)O)ccc2S(=O)(=O)N([C@H](C)CO)C[C@@H]1C showed an activation of 5.93%. Compound C[C@H](CO)N1C[C@H](C)[C@@H](CN(C)C(=O)Cc2cccnc2)Oc2ncc(-c3ccncc3)cc2C1=O has an activation of -1.97%. Compound C[C@H](CO)N1C[C@H](C)[C@@H](CN(C)Cc2ccc3c(c2)OCO3)Oc2c(NC(=O)C3CCOCC3)cccc2C1=O has an activation of -319%. Work on C[C@@H]1CN([C@H](C)CO)C(=O)c2cc(-c3ccc(F)cc3)cnc2O[C@@H]1CN(C)Cc1ccc(C(=O)O)cc1 yielded an activation of -8.09%. In the case of COc1ccc(C#Cc2ccc([C@H]3[C@@H](CO)N4CCCCN(C(=O)Nc5ccccc5)C[C@H]34)cc2)cc1, the activation is reported as 35.5% (active). For O=C(NNC(=O)c1ccccc1O)c1ccccc1O, the activation was -530%. C/C=C/c1ccc2c(c1)O[C@H](CN(C)C(=O)Cc1ccccn1)[C@H](C)CN([C@H](C)CO)S2(=O)=O showed an activation of -4.41%. Work on Cn1cnc([N+](=O)[O-])c1Sc1ccccc1 yielded an activation of -217%. With O=S(=O)(N/N=C\c1cccn1-c1ccccc1)c1ccc2ccccc2c1 the activation was -97.9%. For CC(C)c1cc(C(=O)O)n[nH]1, the activation was -143%. With C[C@H](CO)N1C[C@H](C)[C@H](CN(C)C(=O)C2CCOCC2)Oc2ncc(C#Cc3ccccc3F)cc2C1=O the activation was -1.81%. With C[C@H]1CN([C@@H](C)CO)S(=O)(=O)c2ccc(Br)cc2O[C@H]1CN(C)Cc1ccccn1 the activation was 4.93%. C[C@H]1CN([C@@H](C)CO)C(=O)c2cc(-c3cccc(F)c3)cnc2O[C@@H]1CN(C)Cc1cncnc1 showed an activation of -0.0525%. In the case of CCCC#Cc1ccc2c(c1)O[C@@H](CN(C)C(=O)CC)[C@@H](C)CN([C@H](C)CO)S2(=O)=O, the activation is reported as -16.6%. For COCC#Cc1cnc2c(c1)C(=O)N([C@@H](C)CO)C[C@@H](C)[C@@H](CN(C)C(=O)Nc1ccccc1OC)O2, the activation was 1.08%. With C[C@@H]1CN([C@@H](C)CO)C(=O)c2cc(/C=C/c3ccccc3)cnc2O[C@H]1CN(C)C(=O)C1CCC1 the activation was 2.31%. With COCC(=O)N(C)C[C@@H]1Oc2ncc(C#Cc3ccccc3OC)cc2C(=O)N([C@@H](C)CO)C[C@H]1C the activation was 5.1%. Compound CO[C@@H]1CN(C)C(=O)c2ccc(NC(=O)C3CCC3)cc2OC[C@H](C)NC[C@H]1C has an activation of 1.3%. In the case of COc1ccc(C(C#N)Nc2ccc(C)cc2)cc1 (configuration not stated), the activation is reported as 49.7% (active). For COc1ccccc1-c1cnc2c(c1)C(=O)N([C@H](C)CO)C[C@H](C)[C@H](CN(C)C(=O)CN(C)C)O2, the activation was -1.92%. For Cc1c(C)c(C)c(S(=O)(=O)NCCc2ccccn2)c(C)c1C, the activation was -107%. Compound C/C=C/c1ccc2c(c1)O[C@@H](CN(C)S(C)(=O)=O)[C@@H](C)CN([C@H](C)CO)S2(=O)=O has an activation of 3.54%. C[C@H](CO)N1C[C@H](C)[C@@H](CN(C)S(=O)(=O)c2ccccc2)Oc2ncc(C#Cc3ccccc3F)cc2C1=O showed an activation of 1.81%. With C[C@H]1CN([C@@H](C)CO)C(=O)c2cc(/C=C/c3ccccc3)cnc2O[C@H]1CN(C)Cc1cccc(C(=O)O)c1 the activation was 8.03%. Work on COCC#Cc1cnc2c(c1)C(=O)N([C@H](C)CO)C[C@H](C)[C@H](CN(C)C(=O)Nc1ccccc1OC)O2 yielded an activation of 0.317%. For C[C@@H]1CN([C@H](C)CO)S(=O)(=O)c2ccc(-c3ccccc3)cc2O[C@@H]1CN(C)C(=O)CC1CC1, the activation was -0.601%. CCC(=O)N(C)C[C@H]1Oc2ncc(C#Cc3cccnc3)cc2C(=O)N([C@H](C)CO)C[C@H]1C showed an activation of 6.77%. In the case of CC(C)C#Cc1ccc2c(c1)O[C@@H](CN(C)C(=O)CN(C)C)[C@@H](C)CN([C@H](C)CO)S2(=O)=O, the activation is reported as 1.71%. CC1=C(C)CC(C(=O)NNC(=O)c2ccccc2O)C(C(=O)O)C1 (configuration not stated) gave an activation of -151%. CO[C@H]1CN(C)C(=O)c2ccc(NC(=O)Nc3ccc(F)cc3)cc2OC[C@@H](C)NC[C@H]1C gave an activation of -0.877%. Work on C[C@@H]1CN([C@@H](C)CO)S(=O)(=O)c2ccc(C#Cc3ccccc3)cc2O[C@@H]1CN(C)C(=O)Nc1ccccc1 yielded an activation of -3.74%. With C[C@@H]1CN([C@H](C)CO)C(=O)c2cccc(NS(=O)(=O)c3cn(C)cn3)c2O[C@H]1CN(C)CC1CC1 the activation was -0.457%. In the case of COc1ccccc1NC(=O)N(C)C[C@@H]1Oc2ncc(C#CCC(C)C)cc2C(=O)N([C@@H](C)CO)C[C@@H]1C, the activation is reported as 3.82%. C[C@@H]1CN([C@H](C)CO)S(=O)(=O)c2ccc(C#CCN(C)C)cc2O[C@@H]1CN(C)C(=O)CN(C)C showed an activation of 5.44%. COc1ccc(C(=O)Nc2ccccc2C(=O)N/N=C/c2ccccc2OC)cc1 gave an activation of -115%. COc1ccc(C)cc1S(=O)(=O)Nc1cc2c3c(c1)CCC(=O)N3CCC2 gave an activation of -150%. For O=C(NC(Nc1nc2ccc([N+](=O)[O-])cc2s1)(C(F)(F)F)C(F)(F)F)c1ccccc1, the activation was 45.7% (active). With CCCN(C)C[C@@H]1Oc2cc(C#CCc3ccccc3)ccc2S(=O)(=O)N([C@H](C)CO)C[C@@H]1C the activation was 7.02%. COCC(=O)Nc1ccc2c(c1)OC[C@H](C)NC[C@@H](C)[C@H](OC)CN(C)C2=O gave an activation of -4.6%. CCCC#Cc1cnc2c(c1)C(=O)N([C@H](C)CO)C[C@H](C)[C@@H](CN(C)Cc1ccccc1)O2 showed an activation of 2.96%. With CCC(=O)N1C[C@@H](C)[C@@H](OC)CN(C)C(=O)c2ccc(NC(=O)C3CCCCC3)cc2OC[C@H]1C the activation was -2.5%. For COCC(=O)Nc1ccc2c(c1)OC[C@H](C)NC[C@H](C)[C@H](OC)CN(C)C2=O, the activation was -0.878%. With COc1cccc2sc(N(CCCN(C)C)C(=O)C(c3ccccc3)c3ccccc3)nc12 the activation was 74.2% (active). For COc1ccc(NC(=O)Nc2ccc3c(c2)OC[C@@H](C)NC[C@@H](C)[C@H](OC)CN(C)C3=O)cc1, the activation was 3.26%. C[C@@H]1CN([C@@H](C)CO)S(=O)(=O)c2ccc(-c3ccncc3)cc2O[C@@H]1CN(C)C(=O)Nc1ccc(F)cc1 gave an activation of -17.3%. In the case of Cc1ccc(-c2ccc3c(c2)O[C@@H](CN(C)C(=O)NC(C)C)[C@@H](C)CN([C@H](C)CO)S3(=O)=O)cc1, the activation is reported as -3.11%. For COc1ccc(OCCCC(=O)NCCc2ccccc2)cc1, the activation was -223%. For COc1cccc(-c2ccc3c(c2)O[C@H](CN(C)C(=O)C2CCOCC2)[C@H](C)CN([C@H](C)CO)S3(=O)=O)c1, the activation was 40.8% (active). With N=c1c2c(-c3ccccc3)c(-c3ccccc3)n(Cc3ccccc3)c2ncn1CCCO the activation was 42.7% (active). With CCN1CCN(C(c2cccnc2)c2cc(Cl)c3cccnc3c2O)CC1 (configuration not stated) the activation was 49.7% (active). Work on CCCNC(=O)N(C)C[C@@H]1Oc2cc(-c3ccccc3)ccc2S(=O)(=O)N([C@H](C)CO)C[C@H]1C yielded an activation of -13.1%. Work on C[C@@H]1CN([C@H](C)CO)C(=O)c2cc(C#CCN(C)C)cnc2O[C@H]1CN(C)C(=O)Cc1ccncc1 yielded an activation of 2.45%. COCC#Cc1cnc2c(c1)C(=O)N([C@@H](C)CO)C[C@@H](C)[C@@H](CN(C)C(=O)Nc1ccc(OC)cc1)O2 gave an activation of -2.9%. In the case of Cn1c(NC(=O)c2ccco2)c(-c2ccccc2Cl)c(=O)c2ccccc21, the activation is reported as 66.3% (active). With CCCN(C)C[C@H]1Oc2ncc(-c3ccccc3OC)cc2C(=O)N([C@H](C)CO)C[C@H]1C the activation was -2.24%. In the case of Cc1noc(C)c1NC(=O)N(C)C[C@@H]1Oc2cc(C#CCC(C)C)ccc2S(=O)(=O)N([C@H](C)CO)C[C@@H]1C, the activation is reported as -3.73%. For C/C=C/c1ccc2c(c1)O[C@H](CN(C)C(=O)Nc1ccc(OC)cc1)[C@@H](C)CN([C@H](C)CO)S2(=O)=O, the activation was -21.8%. With OCC(O)C1OCOC(C(O)CO)C1O (configuration not stated) the activation was -93%. Work on CCC(=O)N1C[C@H](C)[C@H](OC)CN(C)C(=O)c2ccc(NS(C)(=O)=O)cc2OC[C@H]1C yielded an activation of 0.433%. For O=C(CC(O)(C(F)(F)F)C(F)(F)F)Nc1ccc(Cl)c(Cl)c1, the activation was 63% (active). Compound CCC(=O)N1C[C@@H](C)[C@@H](OC)CN(C)C(=O)c2ccc(NC(=O)C3CCCCC3)cc2OC[C@@H]1C has an activation of 0.432%. In the case of C[C@@H]1CN([C@H](C)CO)S(=O)(=O)c2ccc(C#Cc3ccccc3F)cc2O[C@@H]1CN(C)C(=O)c1ccc2c(c1)OCO2, the activation is reported as 48.9% (active). Compound COCC(=O)N(C)C[C@@H]1Oc2cc(C#CC3CC3)ccc2S(=O)(=O)N([C@H](C)CO)C[C@H]1C has an activation of 3.88%. In the case of CC(C)C#Cc1ccc2c(c1)O[C@H](CN(C)Cc1ccccn1)[C@H](C)CN([C@H](C)CO)S2(=O)=O, the activation is reported as -14.1%.

Source: PubChem BioAssay AID623901 (Broad Institute, 2012)
